From PubChem BioAssay (Tox21)
Inconclusive results are not listed. Where a call stands in place of a potency, no number is given. Active and inactive are the calls of the source. Calls come from the whole dose curve; as a rule, active = well fitted curve in the direction sought with a large enough effect in the repeat runs; inconclusive = weak or mixed curves; inactive = no such curve, though single readings can be large; an effect the other way counts as inactive or inconclusive.

Assays:
[1] = biological target: Cytochrome P450 2D6 (Homo sapiens) (UniProt P10635); assay: Cytochrome P450 Family 2 Subfamily D Member 6 (CYP2D6) small molecule antagonists: luciferase reporter qHTS assay (AID 1671196); note: nearly all actives have a fitted effect of over 50% in size; note: potency is the fitted concentration of half-maximal effect
How it was run: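 Chemicals tested for interference with CYP2D6 activity; proluciferin substrate, NADPH regeneration, 1 h at room temperature, luminescent detection.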

[2] = biological target: Cytochrome P450 2C19 (Homo sapiens) (UniProt P33261); assay: Cytochrome P450 Family 2 Subfamily C Member 19 (CYP2C19) small molecule antagonists: luciferase reporter qHTS assay (AID 1671197); note: nearly all actives have a fitted effect of over 65% in size; note: potency is the fitted concentration of half-maximal effect
How it was run: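 Relative luminescence units recorded 20 min after the detection reagent stopped a 1 h, 37C CYP2C19 reaction on proluciferin substrate, which was started by NADPH regeneration following 10 min room-temperature compound preincubation; ketoconazole positive control.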

[3] = biological target: Cytochrome P450 3A4 (Homo sapiens) (UniProt P08684); assay: Cytochrome P450 Family 3 Subfamily A Member 4 (CYP3A4) small molecule antagonists: luciferase reporter qHTS assay (AID 1671201); note: nearly all actives have a fitted effect of over 50% in size; note: potency is the fitted concentration of half-maximal effect
How it was run: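 Room-temperature assay throughout: 10 min compound–enzyme/substrate preincubation, 1 h reaction after NADPH regeneration solution, 20 min detection. Luciferin formed from proluciferin substrate is quantified by luminescence.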

[4] = biological target: Cytochrome P450 1A2 (Homo sapiens) (UniProt P05177); assay: Cytochrome P450 Family 1 Subfamily A Member 2 (CYP1A2) small molecule antagonists: luciferase reporter qHTS assay (AID 1671199); note: nearly all actives have a fitted effect of over 50% in size; note: potency is the fitted concentration of half-maximal effect
How it was run: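 Read-out is luminescence from luciferin detection reagent (20 min) proportional to CYP1A2 activity; compounds in DMSO preincubated 10 min with enzyme and proluciferin substrate, then NADPH regeneration solution, 1 h, room temperature.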

[5] = biological target: Voltage-gated inwardly rectifying potassium channel KCNH2 (Homo sapiens) (UniProt Q12809); assay: Human Ether-a-go-go-Related Gene (hERG) channel small molecule antagonists: fluorescence cell-based qHTS assay (AID 1671200);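 note: hERG-expressing U2OS cells given a thallium stimulus after FluxOR II dye loading; series mostly up to about 77 µM; nearly all actives have a fitted effect of over 50% in size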
How it was run: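 Cell line hERG-U2OS; dye FluxOR II, 1 h RT dark; Tl+ stimulus; ex 480/em 540 nm, read each second for 2 min.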

[6] = biological target: Cytochrome P450 2C9 (Homo sapiens) (UniProt P11712); assay: Cytochrome P450 Family 2 Subfamily C Member 9 (CYP2C9) small molecule antagonists: luciferase reporter qHTS assay (AID 1671198); note: nearly all actives have a fitted effect of over 50% in size; note: potency is the fitted concentration of half-maximal effect
How it was run: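 P450-Glo proluciferin substrate with CYP2C9 enzyme; 10 min RT preincubation, then NADPH regeneration 1 h at 37C; luciferin detection reagent 20 min RT, luminescence in relative luminescence units.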

Sequence of Cytochrome P450 2C19 (Homo sapiens) (P33261 whole entry, looked up): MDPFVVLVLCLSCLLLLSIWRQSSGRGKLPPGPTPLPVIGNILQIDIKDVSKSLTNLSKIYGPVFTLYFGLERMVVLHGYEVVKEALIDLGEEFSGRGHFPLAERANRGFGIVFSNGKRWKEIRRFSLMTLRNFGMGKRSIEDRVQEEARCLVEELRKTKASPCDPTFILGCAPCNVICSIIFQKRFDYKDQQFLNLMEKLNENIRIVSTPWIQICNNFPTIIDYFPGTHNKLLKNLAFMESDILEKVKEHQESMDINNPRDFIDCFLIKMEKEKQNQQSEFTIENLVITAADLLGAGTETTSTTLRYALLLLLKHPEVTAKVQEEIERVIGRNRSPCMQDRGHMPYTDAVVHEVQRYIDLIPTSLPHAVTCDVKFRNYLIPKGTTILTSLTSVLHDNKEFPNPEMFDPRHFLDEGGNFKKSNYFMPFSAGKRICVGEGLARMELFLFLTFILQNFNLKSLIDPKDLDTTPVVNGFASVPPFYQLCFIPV
Sequence of Cytochrome P450 3A4 (Homo sapiens) (P08684 whole entry, looked up): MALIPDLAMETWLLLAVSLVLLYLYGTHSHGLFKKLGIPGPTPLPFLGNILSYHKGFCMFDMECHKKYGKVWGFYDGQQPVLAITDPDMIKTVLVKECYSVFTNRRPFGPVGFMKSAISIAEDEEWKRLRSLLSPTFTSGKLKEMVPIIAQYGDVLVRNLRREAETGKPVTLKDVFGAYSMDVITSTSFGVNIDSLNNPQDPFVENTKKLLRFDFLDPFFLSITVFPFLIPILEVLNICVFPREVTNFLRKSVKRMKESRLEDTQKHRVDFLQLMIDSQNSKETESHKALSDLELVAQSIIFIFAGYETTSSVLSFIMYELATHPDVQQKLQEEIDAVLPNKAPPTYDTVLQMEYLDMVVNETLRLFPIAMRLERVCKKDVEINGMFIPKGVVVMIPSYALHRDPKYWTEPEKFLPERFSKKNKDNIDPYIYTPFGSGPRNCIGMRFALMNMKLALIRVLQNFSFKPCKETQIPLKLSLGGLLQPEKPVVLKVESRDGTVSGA
Sequence of Cytochrome P450 1A2 (Homo sapiens) (P05177 whole entry, looked up): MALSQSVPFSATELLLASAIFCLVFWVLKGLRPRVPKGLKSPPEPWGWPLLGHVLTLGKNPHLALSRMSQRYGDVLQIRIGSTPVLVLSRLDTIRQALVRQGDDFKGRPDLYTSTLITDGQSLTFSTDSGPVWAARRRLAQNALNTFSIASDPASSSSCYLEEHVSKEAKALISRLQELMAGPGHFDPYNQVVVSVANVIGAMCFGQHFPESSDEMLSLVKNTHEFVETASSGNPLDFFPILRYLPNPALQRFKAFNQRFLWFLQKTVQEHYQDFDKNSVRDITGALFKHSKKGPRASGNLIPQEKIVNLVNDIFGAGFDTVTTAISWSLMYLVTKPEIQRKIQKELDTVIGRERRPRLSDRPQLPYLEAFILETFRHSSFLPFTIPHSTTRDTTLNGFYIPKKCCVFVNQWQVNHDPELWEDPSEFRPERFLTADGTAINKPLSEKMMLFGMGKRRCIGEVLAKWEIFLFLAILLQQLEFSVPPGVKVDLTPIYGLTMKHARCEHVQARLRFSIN
Sequence of Cytochrome P450 2C9 (Homo sapiens) (P11712 whole entry, looked up): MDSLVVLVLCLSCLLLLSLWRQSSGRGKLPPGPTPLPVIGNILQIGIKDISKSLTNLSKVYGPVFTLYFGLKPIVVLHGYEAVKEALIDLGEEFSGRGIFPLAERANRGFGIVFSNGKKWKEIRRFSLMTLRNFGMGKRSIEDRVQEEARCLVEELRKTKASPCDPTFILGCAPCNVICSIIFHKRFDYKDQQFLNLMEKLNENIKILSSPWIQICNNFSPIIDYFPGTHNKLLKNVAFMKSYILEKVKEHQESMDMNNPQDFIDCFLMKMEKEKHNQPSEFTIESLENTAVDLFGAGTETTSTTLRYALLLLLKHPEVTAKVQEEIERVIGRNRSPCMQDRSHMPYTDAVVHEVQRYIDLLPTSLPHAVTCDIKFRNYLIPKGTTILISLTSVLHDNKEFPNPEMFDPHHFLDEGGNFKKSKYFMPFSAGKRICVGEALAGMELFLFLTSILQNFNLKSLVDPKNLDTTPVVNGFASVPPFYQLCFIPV
Sequence of Voltage-gated inwardly rectifying potassium channel KCNH2 (Homo sapiens) (Q12809 whole entry, looked up): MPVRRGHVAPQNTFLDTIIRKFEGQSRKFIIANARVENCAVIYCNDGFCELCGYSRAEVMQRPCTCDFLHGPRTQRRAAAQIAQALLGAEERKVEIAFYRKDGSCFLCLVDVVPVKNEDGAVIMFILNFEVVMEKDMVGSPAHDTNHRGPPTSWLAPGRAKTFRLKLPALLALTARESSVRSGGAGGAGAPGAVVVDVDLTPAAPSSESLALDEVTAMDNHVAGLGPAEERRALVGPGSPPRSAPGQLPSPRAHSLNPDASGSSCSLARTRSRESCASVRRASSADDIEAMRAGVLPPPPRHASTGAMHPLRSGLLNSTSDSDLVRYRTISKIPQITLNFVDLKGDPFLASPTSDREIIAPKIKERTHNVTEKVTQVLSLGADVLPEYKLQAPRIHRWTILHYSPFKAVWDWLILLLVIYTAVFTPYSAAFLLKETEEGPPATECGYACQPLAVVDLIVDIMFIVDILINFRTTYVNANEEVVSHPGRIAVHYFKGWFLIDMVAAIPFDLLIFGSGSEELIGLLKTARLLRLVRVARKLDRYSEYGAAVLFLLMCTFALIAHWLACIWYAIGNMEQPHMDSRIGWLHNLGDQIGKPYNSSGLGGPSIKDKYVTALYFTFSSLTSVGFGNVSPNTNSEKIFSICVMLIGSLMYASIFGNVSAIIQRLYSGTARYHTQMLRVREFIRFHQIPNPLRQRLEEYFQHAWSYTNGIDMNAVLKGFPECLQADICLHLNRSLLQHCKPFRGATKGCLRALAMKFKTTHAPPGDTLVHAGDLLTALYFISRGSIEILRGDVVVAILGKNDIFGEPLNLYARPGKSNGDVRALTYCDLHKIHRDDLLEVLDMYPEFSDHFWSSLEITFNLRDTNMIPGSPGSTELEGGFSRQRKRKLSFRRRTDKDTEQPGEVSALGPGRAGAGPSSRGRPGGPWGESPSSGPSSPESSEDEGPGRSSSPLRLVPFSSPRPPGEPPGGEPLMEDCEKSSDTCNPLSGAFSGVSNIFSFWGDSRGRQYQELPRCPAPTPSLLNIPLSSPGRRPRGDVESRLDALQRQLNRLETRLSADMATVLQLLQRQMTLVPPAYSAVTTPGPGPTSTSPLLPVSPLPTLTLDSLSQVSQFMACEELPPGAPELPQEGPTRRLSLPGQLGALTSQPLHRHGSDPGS
Sequence of Cytochrome P450 2D6 (Homo sapiens) (P10635 whole entry, looked up): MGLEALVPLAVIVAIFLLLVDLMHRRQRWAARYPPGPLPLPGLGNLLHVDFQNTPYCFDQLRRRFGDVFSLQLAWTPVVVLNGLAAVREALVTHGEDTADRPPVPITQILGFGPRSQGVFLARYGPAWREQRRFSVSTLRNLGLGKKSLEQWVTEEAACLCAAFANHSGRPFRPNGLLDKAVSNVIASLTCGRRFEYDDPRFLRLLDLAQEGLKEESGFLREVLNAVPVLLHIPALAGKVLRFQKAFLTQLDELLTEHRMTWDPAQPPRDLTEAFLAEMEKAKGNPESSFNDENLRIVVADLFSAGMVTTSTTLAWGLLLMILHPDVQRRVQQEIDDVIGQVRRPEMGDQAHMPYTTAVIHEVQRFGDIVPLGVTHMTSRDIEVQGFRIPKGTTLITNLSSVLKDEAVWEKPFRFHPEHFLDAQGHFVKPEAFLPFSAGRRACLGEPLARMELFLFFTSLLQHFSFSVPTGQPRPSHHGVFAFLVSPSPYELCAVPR

Row | Compound | Potency [1] | Potency [2] | Potency [3] | Potency [4] | Potency [5] | Potency [6]
1 | CC(C)(CO)[C@@H](O)C(=O)NCCC(=O)O | inactive | inactive | inactive |  |  | 
2 | CCOC(=O)C1CC(=O)C(=C(O)C2CC2)C(=O)C1 (stereo not given) | inactive | 71 µM (active) | inactive | inactive | inactive | 
3 | CCOc1ccc2nc(N)sc2c1 | 39.6 µM (active) |  |  | 17.7 µM (active) |  | 31.5 µM (active)
4 | Nc1ccc2ccccc2c1S(=O)(=O)O | 32.4 µM (active) | 40.7 µM (active) | 57.5 µM (active) |  | inactive | 
5 | COc1cc(Cl)ccc1Cl | inactive |  | inactive | 36.3 µM (active) | inactive | inactive
6 | Cc1ncc(CO)c(CN)c1O | inactive |  | inactive | inactive | inactive | inactive
7 | ICCc1ccccc1 | 6.95 µM (active) | 78 µM (active) | inactive |  | inactive | 
8 | CCOC(=O)[C@H](CCc1ccccc1)N[C@@H](C)C(=O)N1Cc2cc(OC)c(OC)cc2C[C@H]1C(=O)O | inactive |  |  | inactive | inactive | 15.5 µM (active)
9 | O=CCCc1ccccc1 |  | 25.2 µM (active) |  |  | inactive | 35.6 µM (active)
10 | CCCCC1CCC(=O)O1 (stereo not given) |  | inactive | inactive |  | inactive | inactive
11 | C/C(=N\O)[C@@H](C)NCC(C)(C)CN[C@H](C)/C(C)=N/O |  | inactive |  |  | inactive | inactive
12 | NC(=O)Cc1cccc(C(=O)c2ccccc2)c1N |  | 34.7 µM (active) | inactive | 15.5 µM (active) | inactive | inactive
13 | CCCNC(C)C(=O)Nc1c(C)csc1C(=O)OC (stereo not given) |  | inactive | inactive |  | inactive | inactive
14 | CCN(CCCc1ccccc1)CCCc1ccccc1 |  | 6.92 µM (active) | inactive | 7.23 µM (active) |  | inactive
15 | CCCCCCCCCCCCCCCCOP(=O)([O-])OCC[N+](C)(C)C |  | inactive | inactive |  | inactive | inactive
